Test results reported in PubChem BioAssay (Tox21).
Where “and” joins values, the source holds several entries; their conditions need not be identical. Identical values can stand only once. Records with an inconclusive call do not appear. Some compounds were tested as several samples or in several runs, with calls that do not always agree. Calls of active or inactive are those of the source. Unless noted, calls follow the shape of the full dose curve.

Columns and labels:
[1] = Nuclear factor erythroid 2-related factor 2/antioxidant responsive element (Nrf2/ARE) small molecule agonists: qHTS cell viability counter screen in human keratinocytes (AID 1919968; active = well fitted curve in the direction sought with a large enough effect in the repeat runs; an effect the other way counts as inactive or inconclusive; also: nearly all actives have a fitted effect of over 55% in size; also: potency is read from the fitted curve at half-maximal effect)
Summary of the method: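 Seed 1,500 KeratinoSens cells per well, then incubate 5 h at 37 C/5% CO2. Add compounds in DMSO and incubate 23 h. Add CellTiter-Fluor, wait 1 h and read fluorescence.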

[2] = Nuclear factor erythroid 2-related factor 2/antioxidant responsive element (Nrf2/ARE) small molecule agonists: luciferase reporter gene qHTS assay in human keratinocytes (AID 1919969); also: nearly all actives have a fitted effect of over 35% in size; also: potency is read from the fitted curve at half-maximal effect
[3] = biological target: Gonadotropin-releasing hormone receptor (Homo sapiens) (UniProt P30968); test: Human gonadotropin-releasing hormone receptor (GnRHR) small molecule agonists, calcium flux assay in GnRHR-HEK293 cells (AID 1920063); also: nearly all actives have a fitted effect of over 35% in size
Sequence of Gonadotropin-releasing hormone receptor (Homo sapiens) (P30968 whole entry, looked up): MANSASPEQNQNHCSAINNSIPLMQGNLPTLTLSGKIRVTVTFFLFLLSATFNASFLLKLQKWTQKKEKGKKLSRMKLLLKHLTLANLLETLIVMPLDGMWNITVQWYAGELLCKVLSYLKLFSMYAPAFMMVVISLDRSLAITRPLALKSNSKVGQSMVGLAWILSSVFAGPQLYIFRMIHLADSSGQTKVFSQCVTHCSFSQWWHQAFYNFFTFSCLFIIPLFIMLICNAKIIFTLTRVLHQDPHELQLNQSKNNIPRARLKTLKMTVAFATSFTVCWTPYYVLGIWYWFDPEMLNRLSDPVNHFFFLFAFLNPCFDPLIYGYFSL
Summary of the method: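 Cells: HEK293 stably expressing human GnRHR. Steps: overnight (18 h) culture, 1 h calcium dye loading at 37 C, compound addition, kinetic fluorescence read at 480/540 nm. Each compound tested at 15 concentrations in triplicate.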

[4] = G protein-coupled receptor (GPCR) small molecule agonists, calcium flux assay: HEK293 wild type cell line counter screen (AID 1920065)
Summary of the method: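 Counter-screen of the Tox21 10K library for non-specific calcium release: dye-loaded cells received compounds in DMSO and were monitored by kinetic fluorescence (480/540 nm, 3 min). Fifteen concentrations, run in triplicate.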

[5] = p53 small molecule agonists, cell-based qHTS assay with rat liver microsomes (AID 1963578)
Summary of the method: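 Rat liver microsome activation: microsomes 0.5 mg/mL, NADPH 0.5 mg/mL final; p53RE-bla cells, 16 h 37 C; LiveBLAzer readout, 2 h RT dark.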

[6] = p53 small molecule agonists, cell-based qHTS assay with human liver microsomes: qHTS cell viability counter screen (AID 1963579); also: nearly all actives have a fitted effect of over 45% in size; also: potency is read from the fitted curve at half-maximal effect
Summary of the method: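 Luminescent CellTiter-Glo read-out, 30 min at room temperature, gauged cytotoxicity in p53RE-bla cells exposed 16 h at 37 C to DMSO-dissolved compounds with metabolic activation by human liver microsomes and NADPH, each 0.5 mg/mL final.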

[7] = p53 small molecule agonists, cell-based qHTS assay with rat liver microsomes: qHTS cell viability counter screen (AID 1963580); also: nearly all actives have a fitted effect of over 45% in size
Summary of the method: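 In HCT-116 cells carrying a p53 response element-bla reporter, compounds were metabolically activated in situ by rat liver microsomes with NADPH over 16 h. Cell ATP content then served as the cytotoxicity measure.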

[8] = p53 small molecule agonists, cell-based qHTS assay: qHTS cell viability counter screen (AID 1963581); also: nearly all actives have a fitted effect of over 45% in size
Summary of the method: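 Cells: HCT-116 with p53 response element-driven beta-lactamase. Treatment: 16 h, 37 C, compounds in DMSO. Read: CellTiter-Glo luminescence after 30 min RT.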

[9] = p53 small molecule agonists, cell-based qHTS assay (AID 1963582; active = well fitted activation curve with a large enough effect in the signal ratio in the repeat runs, not every such curve was filed as active; the % refers to the signal ratio; also: potency is read from the fitted curve at half-maximal effect)
Summary of the method: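 Quantitative HTS in p53RE-bla cells: after a 5 h settling period, compounds delivered in DMSO were left on cells for 16 h at 37 C, and reporter induction was measured as fluorescence following 2 h substrate loading.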

[10] = biological target: 5-hydroxytryptamine receptor 2A (Homo sapiens) (UniProt P28223); test: 5-hydroxytryptamine receptor 2A (HTR2A) small molecule antagonists, cell-based qHTS assay (AID 1963586); also: nearly all actives have a fitted effect of over 45% in size
Sequence of 5-hydroxytryptamine receptor 2A (Homo sapiens) (P28223 whole entry, looked up): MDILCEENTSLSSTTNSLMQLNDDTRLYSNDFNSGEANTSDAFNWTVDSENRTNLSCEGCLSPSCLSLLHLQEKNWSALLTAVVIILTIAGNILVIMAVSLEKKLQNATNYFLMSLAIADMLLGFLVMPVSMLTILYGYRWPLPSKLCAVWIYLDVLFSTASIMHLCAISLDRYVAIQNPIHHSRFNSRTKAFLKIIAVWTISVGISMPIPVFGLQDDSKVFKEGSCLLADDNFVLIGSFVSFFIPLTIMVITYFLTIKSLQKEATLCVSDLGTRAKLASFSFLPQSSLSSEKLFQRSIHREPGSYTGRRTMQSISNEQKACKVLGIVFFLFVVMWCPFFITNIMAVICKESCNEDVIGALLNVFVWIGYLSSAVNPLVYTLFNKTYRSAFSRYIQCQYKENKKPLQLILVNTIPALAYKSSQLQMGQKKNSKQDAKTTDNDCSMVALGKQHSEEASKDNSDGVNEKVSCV
Summary of the method: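 Antagonist-mode intracellular calcium assay: DOI (4 nM) added after 5 min compound pre-incubation at room temperature to dye-loaded HTR2A-CHO cells. Fluorescence followed for 3 min, sampled every second.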

[11] = biological target: 5-hydroxytryptamine receptor 2A (Homo sapiens) (UniProt P28223); test: 5-hydroxytryptamine receptor 2A (HTR2A) small molecule agonists, cell-based qHTS assay (AID 1963587); also: nearly all actives have a fitted effect of over 30% in size
Summary of the method: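 HTR2A-CHO cells, plated 18 h at 37 C/5% CO2, dye-loaded 1 h at 37 C; compounds in DMSO added by pin tool (agonist mode). Intracellular calcium flux read as kinetic fluorescence on FDSS over 2 min at 1 s intervals.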

[12] = biological target: Muscarinic acetylcholine receptor M1 (Homo sapiens) (UniProt P11229); test: Cholinergic receptor muscarinic 1 (CHRM1) small molecule antagonists, cell-based qHTS assay (AID 1963588); also: nearly all actives have a fitted effect of over 40% in size; also: potency is read from the fitted curve at half-maximal effect
Sequence of Muscarinic acetylcholine receptor M1 (Homo sapiens) (P11229 whole entry, looked up): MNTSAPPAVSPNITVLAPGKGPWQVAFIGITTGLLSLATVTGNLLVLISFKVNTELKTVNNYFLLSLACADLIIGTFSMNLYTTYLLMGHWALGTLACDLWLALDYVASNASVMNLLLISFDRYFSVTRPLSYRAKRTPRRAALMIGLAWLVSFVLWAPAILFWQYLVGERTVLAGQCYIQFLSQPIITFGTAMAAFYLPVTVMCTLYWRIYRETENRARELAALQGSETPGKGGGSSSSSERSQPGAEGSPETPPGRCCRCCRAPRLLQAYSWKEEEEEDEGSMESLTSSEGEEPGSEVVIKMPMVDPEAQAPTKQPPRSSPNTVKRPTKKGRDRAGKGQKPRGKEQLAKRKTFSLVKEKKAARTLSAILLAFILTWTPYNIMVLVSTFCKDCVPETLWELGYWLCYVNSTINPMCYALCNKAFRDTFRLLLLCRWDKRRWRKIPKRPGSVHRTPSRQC
Summary of the method: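 CHRM1-CHO calcium-flux assay, antagonist mode. Cells were seeded 18 h, dye-loaded 1 h at 37 C and given compound for 5 min at RT, then acetylcholine was added at 50nM. FDSS fluorescence was read 3 min; 15 concentrations, three runs.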

[13] = biological target: Muscarinic acetylcholine receptor M1 (Homo sapiens) (UniProt P11229); test: Cholinergic receptor muscarinic 1 (CHRM1) small molecule agonists, cell-based qHTS assay (AID 1963589); also: nearly all actives have a fitted effect of over 35% in size
Summary of the method: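 Agonist-mode qHTS in CHO cells stably carrying human muscarinic M1. Intracellular calcium is tracked by fluorescence every second after compound transfer; each compound runs at 15 concentrations in three independent runs.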

[14] = cAMP Responsive Elements (CRE) small molecule agonists, cell-based qHTS assay (AID 1963590)
Summary of the method: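 Agonist mode qHTS in CRE-bla HEK 293T cells: compounds dosed from DMSO for 3 h at 37 C/5% CO2, followed by LiveBLAzer B/G FRET substrate for 2 h at room temperature.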

[15] = cAMP Responsive Elements (CRE) small molecule antagonists, cell-based qHTS assay (AID 1963591; active = well fitted inhibition curve with a large enough effect in the signal ratio in the repeat runs, not every such curve was filed as active; the % refers to the signal ratio)
Summary of the method: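 Antagonist mode: test compounds are co-incubated with the adenylyl cyclase activator NKH477 (0.25 uM final) on CRE-bla HEK293T cells for 3 h at 37 °C, followed by LiveBLAzer substrate loading.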

[16] = biological target: Beta-2 adrenergic receptor (Homo sapiens) (UniProt P07550); test: Adrenergic beta2 receptor (ADRB2) small molecule antagonists, cell-based qHTS assay (AID 1963592); also: series mostly up to about 92 µM; nearly all actives have a fitted effect of over 50% in size
Sequence of Beta-2 adrenergic receptor (Homo sapiens) (P07550 whole entry, looked up): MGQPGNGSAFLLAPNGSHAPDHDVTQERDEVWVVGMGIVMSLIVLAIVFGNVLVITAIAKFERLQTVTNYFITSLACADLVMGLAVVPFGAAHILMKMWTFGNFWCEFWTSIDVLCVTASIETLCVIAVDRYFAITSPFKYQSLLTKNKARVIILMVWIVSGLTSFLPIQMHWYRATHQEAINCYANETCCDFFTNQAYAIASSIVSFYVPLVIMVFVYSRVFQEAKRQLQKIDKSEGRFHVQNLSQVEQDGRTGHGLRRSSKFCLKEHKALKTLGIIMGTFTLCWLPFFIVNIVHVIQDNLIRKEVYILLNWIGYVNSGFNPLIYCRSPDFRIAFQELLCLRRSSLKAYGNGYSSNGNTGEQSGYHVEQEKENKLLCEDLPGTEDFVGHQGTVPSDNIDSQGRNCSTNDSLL
Summary of the method: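 Cells (CHO, stable ADRB2 overexpression) incubated 18-20hr at 37C; compounds added from DMSO; agonist mix (1nM isoproterenol, 100uM IBMX, 25uM Ro-20-1724) added; 0.5hr RT; d2-cAMP and anti-cAMP-cryptate added; 1hr RT; 665/615 nm read.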

[17] = biological target: Beta-2 adrenergic receptor (Homo sapiens) (UniProt P07550); test: Adrenergic beta2 receptor (ADRB2) small molecule agonists, cell-based qHTS assay (AID 1963593);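 also: CHO cells stably overexpressing human ADRB2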
Summary of the method: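 CHO cells stably over-expressing ADRB2 were plated overnight at 37C, then dosed with compounds plus a stimulation mix containing 100uM IBMX and 25uM Ro-20-1724 for 0.5hr at room temperature. cAMP was measured by HTRF competition, 1hr.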

[18] = biological target: D(2) dopamine receptor (Homo sapiens) (UniProt P14416); test: Dopamine D2 receptor (DRD2) small molecule agonists, cell-based qHTS assay (AID 1963594); also: nearly all actives have a fitted effect of over 35% in size
Sequence of D(2) dopamine receptor (Homo sapiens) (P14416 whole entry, looked up): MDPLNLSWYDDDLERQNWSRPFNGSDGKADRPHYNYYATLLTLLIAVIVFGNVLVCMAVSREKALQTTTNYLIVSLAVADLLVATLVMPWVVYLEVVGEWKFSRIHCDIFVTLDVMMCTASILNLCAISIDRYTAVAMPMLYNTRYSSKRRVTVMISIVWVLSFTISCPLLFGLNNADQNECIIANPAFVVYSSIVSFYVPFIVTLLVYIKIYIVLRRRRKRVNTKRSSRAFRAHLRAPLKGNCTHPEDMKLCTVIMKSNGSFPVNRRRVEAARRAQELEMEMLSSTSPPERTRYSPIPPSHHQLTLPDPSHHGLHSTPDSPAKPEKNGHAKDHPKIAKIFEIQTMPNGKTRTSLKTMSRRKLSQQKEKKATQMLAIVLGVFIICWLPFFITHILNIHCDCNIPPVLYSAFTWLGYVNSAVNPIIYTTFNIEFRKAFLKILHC
Summary of the method: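 HEK293 cells stably expressing DRD2 were cultured 24 h at 37 C, then given Ro20-1724 (0.1 mM final) and compounds for 10 min at room temperature. NKH477 (200nM) was then added for 30 min. cAMP was read by HTRF.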

[19] = biological target: D(2) dopamine receptor (Homo sapiens) (UniProt P14416); test: Dopamine D2 receptor (DRD2) small molecule antagonists, cell-based qHTS assay (AID 1963595; active = well fitted inhibition curve with a large enough effect in the signal ratio in the repeat runs, with a control signal flat; the % refers to the signal ratio; also: potency is read from the fitted curve at half-maximal effect)
Summary of the method: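 DRD2-HEK293; 0.1 mM Ro20-1724; cpd 10 min RT; NKH477 200 nM + quinpirole 12 nM, 30 min RT; HTRF cAMP (cAMP-d2/anti-cAMP cryptate), 665/620 nm ratio after 1 h.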

[20] = biological target: KiSS-1 receptor (Homo sapiens) (UniProt Q969F8); test: Human kisspeptin (KISS1R) small molecule agonists, calcium flux assay in KISS1R-HEK293 cells (AID 1920064; active = well fitted curve in the direction sought with a large enough effect in the repeat runs; an effect the other way counts as inactive or inconclusive)
Sequence of KiSS-1 receptor (Homo sapiens) (Q969F8 whole entry, looked up): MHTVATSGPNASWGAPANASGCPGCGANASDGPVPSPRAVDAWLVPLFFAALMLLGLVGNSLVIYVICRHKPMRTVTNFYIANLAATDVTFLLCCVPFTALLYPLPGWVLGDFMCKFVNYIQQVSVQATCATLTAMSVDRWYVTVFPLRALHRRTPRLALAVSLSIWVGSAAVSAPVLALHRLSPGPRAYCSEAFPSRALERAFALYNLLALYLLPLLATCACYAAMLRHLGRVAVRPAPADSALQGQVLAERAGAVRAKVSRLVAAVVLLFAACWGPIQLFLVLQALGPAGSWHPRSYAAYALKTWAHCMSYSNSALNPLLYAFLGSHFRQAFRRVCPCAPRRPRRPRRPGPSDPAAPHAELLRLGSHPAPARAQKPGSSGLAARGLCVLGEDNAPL
Summary of the method: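 Cells plated and incubated 18 h; dye added, 1 h at 37 C; compounds in DMSO pinned in; signal read at 480/540 nm every second for 3 min. Each compound tested at 15 concentrations in triplicate.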

Measured: Potency

ClCCOCCCl
inactive: [1] | [2] | [3] | [4] | [5] | [6] | [7] | [8] | [9] | [10] | [11] | [12] | [13] | [14] | [15] | [16] | [17] | [18] | [19]

OCC(Cl)CCl (centres undefined)
inactive: [1] | [2] | [3] | [4] | [5] | [6] | [7] | [8] | [9] | [10] | [11] | [12] | [13] | [14] | [15] | [16] | [17] | [18]

O=C(Cl)OCCOCCOC(=O)Cl
inactive: [1] | [2] | [3] | [4] | [5] | [6] | [7] | [8] | [9] | [10] | [11] | [12] | [13] | [14] | [15] | [16] | [17] | [19]

CCN(CC)Cc1nccn1-c1ccc([N+](=O)[O-])cc1C(=O)c1ccccc1Cl
inactive: [1] | [2] | [3] | [4] | [5] | [6] | [7] | [8] | [9] | [10] | [11] | [12] | [13] | [14] | [15] | [16] | [17] | [18] | [19]

O=[N+]([O-])c1ccccc1-c1ccccc1
inactive: [1] | [2] | [3] | [4] | [5] | [6] | [7] | [8] | [9] | [10] | [11] | [12] | [13] | [15] | [16] | [18]

CC(C)(C)C(=O)Cl
inactive: [1] | [2] | [3] | [4] | [5] | [6] | [7] | [8] | [9] | [10] | [11] | [12] | [13] | [14] | [15] | [16] | [18] | [19]

CC(C)(c1ccccc1)c1ccc(O)c(C(C)(C)c2ccccc2)c1
inactive: [3] | [20] | [10] | [11] | [12] | [13] | [18]
inactive and 7.7 µM (active): [2]
active: [1] 13.6 µM and 30.6 µM | [19] 54 µM
40.4 µM (active) and inactive: [6]

NC(=O)OCCCc1ccccc1
inactive: [1] | [2] | [3] | [4] | [5] | [6] | [7] | [8] | [9] | [10] | [11] | [12] | [13] | [14] | [15] | [16] | [17] | [19]

O=NN1CCCC1
inactive: [2] | [3] | [20] | [5] | [6] | [8] | [9] | [12] | [13] | [14] | [16] | [17] | [18] | [19]
14.3 µM (active) and inactive: [1]

CN(N=O)c1ccccc1
inactive: [1] | [2] | [3] | [20] | [6] | [7] | [10] | [11] | [13] | [14] | [15] | [16] | [18] | [19]

CC(c1ccc(O)cc1)c1ccc(O)cc1
active: [9] 38.2 µM
64.3 µM (active) and inactive: [2]
inactive: [1] | [3] | [4] | [5] | [6] | [7] | [8] | [10] | [11] | [13] | [14] | [15] | [16] | [18]
15.7 µM (active) and inactive: [12]

CCCCCCCCCBr
inactive: [1] | [2] | [3] | [20] | [5] | [7] | [8] | [9] | [10] | [11] | [12] | [13] | [14] | [15] | [16] | [17] | [18] | [19]

CCCCCCCCCCOC(=O)c1ccccc1C(=O)OCCCCCCCCCC
inactive: [1] | [2] | [3] | [20] | [5] | [6] | [8] | [9] | [10] | [11] | [12] | [13] | [14] | [15] | [16] | [17] | [18] | [19]
